Screens deposited in PubChem by Center for Chemical Genomics, University of Michigan.
Dicer processing: inhibitors of Dicer pre-microRNA processing, primary screen, biochemical, cat-ELCCA, chemiluminescence. actives 6% (n = 47,000). Endoribonuclease Dicer (Homo sapiens), Q9UPY3. cat-ELCCA pre-miR-21 Dicer processing; stronger effect = higher value. z-score at 25 µM. AID 1347074, 2019; in the data active means z-score above about 3, passing the limit was not always enough;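 further: plate controls were vehicle for no effect and no enzyme for full effect; higher signal means more uncleaved substrate so more Dicer inhibition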
Starred values were filed as active, the others as inactive. The full list was thinned out, with hits kept by preference.

SMILES	Dicer processing
O=C(/C=C/Sc1cc(Cl)ccc1Cl)c1ccc(F)cc1	-0.92
O=C(Nc1ccc(OC(F)(F)F)cc1)Nc1ccc2ccccc2n1	-1
Cc1ccc(-c2nc(C)cc(OS(=O)(=O)c3ccc(C)cc3)n2)cc1	-0.54
COc1ccc(S(=O)(=O)NCCSc2nnnn2-c2ccccc2)cc1OC	1.8
N#C/C(=C\c1ccc(Cl)cc1)S(=O)(=O)Cc1ccco1	-0.03
COC(=O)CN(C#N)c1nc(N(C)C)nc(N(C)C)n1	0.85
CC(=O)Nc1ccc(-n2sc3c(c2=S)-c2cc(C)ccc2NC3(C)C)cc1	4.9
Cc1cc(C)c(S(=O)(=O)Nc2ccc(-c3cn4ccccc4n3)cc2)cc1C	2.6
Cc1onc(-c2c(Cl)cccc2Cl)c1NC(=O)ON=C1CSC(C)SC1 (configuration not stated)	-0.82
O=[N+]([O-])C1=Cc2cc(Cl)ccc2OC1c1c(Cl)cccc1Cl (configuration not stated)	2.3
CCc1ccc(C2c3c(oc4ccccc4c3=O)C(=O)N2c2nc(C)c(C)s2)cc1 (configuration not stated)	-0.16
CSc1nsc(SCC(=O)NCc2ccco2)n1	-0.97
Nc1ccc(CCc2nc3ccc(N)cc3[nH]2)cc1	0
O=S(=O)(Nc1nc(SCc2ccc(Cl)cc2)n[nH]1)c1ccc2c(c1)CCO2	2.7
COC(=O)/C(=C\Nc1ccc(Sc2cc(Cl)ccc2Cl)nc1)NC(=O)c1ccccc1	0.14
COc1ccc(O)c(C2=NN3C(C2)c2ccccc2OC3c2ccc(OC)c(OC)c2)c1 (configuration not stated)	6*
COc1ccccc1-c1nc(C)c2c(C)c(C#N)sc2n1	0.12
COc1cc(C2Oc3c(OC)cccc3C3CC(c4cc(C)ccc4O)=NN32)ccc1O (configuration not stated)	14*
NNC(=S)NCCc1ccc(Cl)cc1	4.5*
NC(=O)CSc1nc(=O)cc(N)n1-c1ccc(F)cc1	-0.36
CS/C(=C(/C#N)S(=O)(=O)C(C)C)N1CCCC1	-1.2
c1ccc(CNc2nc3ccccc3n2CCN2CCOCC2)nc1	5.4*
Cc1sc(=Nc2ccccc2)n(-c2ccccc2)c1C	0.16
CCc1ccc(CN2CCN(C3CCCC(C)C3)CC2)cc1 (configuration not stated)	3*
COc1cc2nc(N3CCN(C(=O)c4ccco4)CC3)nc(N)c2cc1OC	0.19
SMILES	Dicer processing
CCOC(=O)c1c(O)c(O)c(C(=O)OCC)n1-c1ccccc1	-0.94
Cc1cccc(C)c1OCC(O)Cn1cnc2ccccc21 (configuration not stated)	0.99
CC1=N/C(=C\c2cc(F)cc(F)c2)C(=O)O1	-0.66
O=c1c2ccccc2nc(/C=C/c2ccc(O)cc2)n1Cc1ccccc1	-1.2
COC(=O)CSc1cc(C(F)(F)F)c(C(=O)Nc2ccc(Cl)cc2)cn1	-2.1
O=C1C(=O)N(Cc2ccccc2)c2ccccc21	-0.23
Cc1cc(=O)oc(C)c1C(=O)OCC(=O)c1ccc(Br)cc1	5*
COC(=O)c1ccc2c(c1)C1C=CCC1[C@@H](c1ccc(C(=O)O)cc1)N2 (some centres not stated)	-1.7
CC(C)Cc1ccc(C2=CC(c3ccc(C#N)cc3)C(C(N)=O)C(=O)N2)cc1 (configuration not stated)	0.79
CCOC(=O)c1c(C)noc1/C(C)=N/OC(=O)Nc1cccc(C(F)(F)F)c1	-0.92
O=[N+]([O-])c1cccc2cn[nH]c12	-0.78
COCc1cc(=O)[nH]c(SCC(=O)c2ccc(-c3ccccc3)cc2)n1	-0.68
N#Cc1cnn(-c2c(Cl)cc(C(F)(F)F)cc2Cl)c1N	-0.67
Cc1ncc([N+](=O)[O-])n1CCC(C)C	0.31
C[C@]12CC=CCC1CCC1C2CC[C@](C)(C(=O)O)C1/C=C1/Nc2ccccc2C1=O (some centres not stated)	3.9*
Cc1ncc(S(=O)(=O)C(C)(C)C)c(N)n1	-0.51
CCOc1ccc(C2C(C(=O)OCc3ccccc3)=C(C)NC3=C2C(=O)CC(C)(C)C3)cc1 (configuration not stated)	-1.5
COC(=O)C1=C(C)NC2=C(C(=O)CC(c3ccc(F)cc3)C2)C1c1cn[nH]c1-c1ccc(F)cc1 (configuration not stated)	0.92
O=C(OCCN1CCN(C2=NS(=O)(=O)c3ccccc32)CC1)c1cccc2ccccc12	3.2*
CCOc1ccc(C2C(C(=O)OC(C)C)=C(C)NC3=C2C(=O)CC(c2ccccc2)C3)cc1OC (configuration not stated)	1.5
C/C(=C\c1ccc(N)cc1)c1nc2ccccc2[nH]1	3*
CCOC(=O)/C(C#N)=C/Nc1nc2c(OC)cccc2s1	1.6
COc1ccc(-c2nc(-c3ccc(C)cc3)no2)cc1OC	1.8
O=C(CCC(C(=O)O)N1C(=O)c2ccccc2C1=O)Nc1ccc2c(c1)COCO2 (configuration not stated)	-1.8
CC(=O)N1N=C(c2cc(C)ccc2[N+](=O)[O-])OC1c1ccc(N(C)C)cc1 (configuration not stated)	-2.8
SMILES	Dicer processing
CCOC(=O)c1cnc2ccc(OCC)cc2c1Cl	0.45
Cc1ccccc1-c1nc2cc(NCc3cccs3)ccc2o1	8.2*
CN(C)c1ccc(C2Nc3cc(Cl)ccc3O2)c(Cl)c1 (configuration not stated)	1.8
CCCc1cc(=O)[nH]c(SCC(=O)Nc2nc3ccc(OC)cc3s2)n1	1.7
O=C1NNC(SCc2ccc(Br)cc2)=Nc2ccccc21	0.11
O=C1/C(=C/c2ccsc2)CC/C1=C\c1cccs1	-1.6
CCOC(=O)Nc1ccc2c(c1)N(C(=O)N1CCN(C)CC1)c1ccccc1CC2	1.2
COc1ccc(NC(=O)CSCC(=O)O)cc1OC	-1.7
N#Cc1ccc(CSC(N)=Nc2ccccc2)cc1	-0.99
CCOC(=O)c1nc(Nc2cccc(O)c2)c2ccccc2n1	0.52
CCCCN1C(=O)C2(/C(=C(/O)c3ccc(OC)c(C)c3)C(=O)C(=O)N2CCOC)c2ccccc21 (configuration not stated)	0.24
COc1ccc(Cl)cc1/C=C1\N=C(SC)SC1=O	0.96
O=S(=O)(NC(=NCCc1ccccn1)Nc1cccc(Cl)c1)c1ccccc1	-0.09
COc1ccc(C(c2c[nH]c3ccccc23)c2c[nH]c3ccccc23)cc1OC	-0.04
Cc1cc(Br)c(NC(=S)NN)c(Br)c1	2.6
Nc1ncnc2sc3c(c12)CCCC3	-0.7
COc1cccc(C2CC(C(F)(F)F)n3ncc(C(=O)O)c3N2)c1 (configuration not stated)	-0.84
COc1ccccc1-n1c(C)c(C(=O)O)c2cc(OC)c3ccccc3c21	4.6*
Cc1cccc(C)c1-n1c(-c2ccncc2)n[nH]c1=S	-1.3
CC1CCc2c(sc3nnn(CC(N)=O)c(=O)c23)C1 (configuration not stated)	6.4*
CC(=O)n1nccc1-c1sc2ccc(Cl)cc2c1C	1.3
Clc1ccc(-c2nnnn2Cc2ccccc2)cc1	-0.12
COc1ccc(C(=O)c2ccccc2)c(O)c1	1.1
CCOC(=O)NC(=O)/C(C#N)=C/c1ccc(N(C)C)cc1	3.4*
